Screens from PubChem BioAssay.
Gli-Sufu antag = Gli-Sufu pathway antagonists, primary screen, luciferase luminescence, Sufu-KO-LIGHT cells, uHTS; Sufu-KO-LIGHT fibroblasts, Gli luciferase reporter luminescence; inhibition, % at 5 µM; 340,000 compounds, 0.74% hits;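 active = inhibition above about 55%, limit read from the data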;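 also: 0% = DMSO-treated cells and 100% = wells with medium but no cells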
697 NFkB inh = inhibitors of PMA/ionomycin-induced NF-kB reporter, 697 cells, primary screen, B-cell NF-kB inhibitor project, cell-based, luminescence, uHTS; 697 B-cell NF-kB luciferase reporter, 16 h; inhibition, % at 4 µM; 330,000 compounds, 0.33% hits; AID 435022, 2010; in the data active = inhibition above about 35%
Jurkat NFkB inh = inhibitors of induced NF-kB luciferase reporter, primary screen, TCR NF-kB activation inhibitor project, cell-based, luminescence, uHTS. Jurkat, PMA/ionomycin-induced NF-kB luciferase reporter. inhibition, % at 4 µM. 330,000 compounds, 0.53% hits; in the data active = inhibition above about 50%
aSyn UTR inh = MLPCN primary screen, SNCA 5' untranslated region. inhibition, % (tested at 7.5 µM). 300,000 compounds, 0.82% hits. alpha-synuclein 5'UTR reporter, inhibitor activity; in the data active = inhibition above about 60%; inconclusive = no clear call, values can overlap the other calls;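 also: H4 neuroglioblastoma cells stably carrying SNCA 5'UTR luciferase fusion; 0% = DMSO wells and 100% = positive control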
Mdm2 MdmX PPI = inhibitors of human Mdm2-MdmX association, primary screen, cell-based, luminescence, split luciferase, SaOS-2, uHTS. Protein Mdm4 (Homo sapiens) + E3 ubiquitin-protein ligase Mdm2 (Homo sapiens), …. inhibition, % at 8 µM. SaOS-2 split-luciferase Mdm2/MdmX complementation. 330,000 compounds, 3% hits. AID 485346, 2010;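 active = inhibition of at least 50% at 8 µM in the primary screen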
Target sequence (O15151 whole entry, looked up): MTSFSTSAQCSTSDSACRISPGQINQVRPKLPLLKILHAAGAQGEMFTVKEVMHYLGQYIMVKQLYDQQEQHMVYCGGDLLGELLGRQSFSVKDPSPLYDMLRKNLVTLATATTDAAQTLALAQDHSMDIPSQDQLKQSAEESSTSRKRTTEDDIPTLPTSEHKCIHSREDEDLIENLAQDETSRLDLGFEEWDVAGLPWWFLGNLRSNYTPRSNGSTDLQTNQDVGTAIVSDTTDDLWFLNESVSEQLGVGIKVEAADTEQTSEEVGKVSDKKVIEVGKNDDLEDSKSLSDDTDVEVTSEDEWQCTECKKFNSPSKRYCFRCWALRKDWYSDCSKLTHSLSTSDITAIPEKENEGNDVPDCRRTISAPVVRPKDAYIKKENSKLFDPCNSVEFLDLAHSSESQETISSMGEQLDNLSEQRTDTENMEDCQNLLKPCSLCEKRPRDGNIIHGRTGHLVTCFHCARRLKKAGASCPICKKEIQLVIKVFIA
Target sequence (Q00987 whole entry, looked up): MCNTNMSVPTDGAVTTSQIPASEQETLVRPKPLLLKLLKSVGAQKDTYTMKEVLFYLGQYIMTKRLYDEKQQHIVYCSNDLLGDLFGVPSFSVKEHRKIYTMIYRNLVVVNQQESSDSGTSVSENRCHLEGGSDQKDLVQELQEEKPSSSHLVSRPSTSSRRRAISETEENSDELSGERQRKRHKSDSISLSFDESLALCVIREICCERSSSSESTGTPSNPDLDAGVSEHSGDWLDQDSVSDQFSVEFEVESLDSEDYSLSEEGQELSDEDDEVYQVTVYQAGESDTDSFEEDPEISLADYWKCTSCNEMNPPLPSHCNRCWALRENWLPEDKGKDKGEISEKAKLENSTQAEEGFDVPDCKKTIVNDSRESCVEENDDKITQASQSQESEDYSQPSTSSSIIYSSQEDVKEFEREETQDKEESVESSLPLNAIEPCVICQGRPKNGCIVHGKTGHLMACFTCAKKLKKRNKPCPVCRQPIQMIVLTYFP
CSC inhib = cancer stem cell viability inhibitors, primary screen, luminescence; 300,000 compounds, 1.1% hits; inhibition, % at 7.5 µM; AID 2717, 2010; cancer stem cell-like cells viability; in the data active = inhibition above about 75%; inconclusive = no clear call, values can overlap the other calls; tested in HMLE shEcad cells
697 NFkB conf = PMA/ionomycin-induced NF-kB reporter inhibitors, 697 retest, confirmation, B-cell NF-kB inhibitor project, cell-based, luminescence, single concentration; shares compounds with 697 NFkB inh; 697 B-cell NF-kB luciferase, 16 h; inhibition, % at 4 µM; 2,000 compounds, 35% hits; AID 449746, 2010; in the data active = inhibition mostly above about 28%, no sharp cut-off; inactive = mostly below about 22%
Mdm2 MdmX conf = Mdm2-MdmX complex disruptors, retested hits, confirmation, luminescence, single concentration. Mdm2-MdmX binding, luminescent assay. 10,000 compounds, 55% hits. shares compounds with Mdm2 MdmX PPI. AID 489028, 2010. inhibition, % at 8 µM; in the data active = inhibition above about 40%
FLuc counter = full-length luciferase signal inhibition, confirmation, counter-screen for Mdm2/MdmX interaction inhibitor project, cell-based, single concentration, SaOS-2; shares compounds with Mdm2 MdmX PPI; SaOS-2 full-length luciferase counterscreen, luminescence; inhibition, % at 8 µM; 6,200 compounds, 77% hits; AID 504607, 2011;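 active = mean inhibition at 8 µM reaching about 37%, which flags the compound as non-specific, limit read from the data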;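 also: p53-null SaOS-2 cells with luciferase driven by a doxycycline-inducible promoter; compound on cells about two nights before reading with doxycycline added after day one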
The depositor's hits bear a star; i = inactive; ? = inconclusive; . = no result shown. Most compounds without a hit are left out; they make up all but 4.5% or so of the library.

SMILES | Gli-Sufu antag | 697 NFkB inh | Jurkat NFkB inh | aSyn UTR inh | Mdm2 MdmX PPI | CSC inhib | 697 NFkB conf | Mdm2 MdmX conf | FLuc counter
O=Nc1c(-c2c(O)[nH]c3cc(Br)ccc23)[nH]c2ccccc12 | -53.6 | -321.3 | 39.1 | 76.6* | 99.0* | 103.4* | -348.8 | 31.3 | .
COc1ccccc1-c1cc(C(F)(F)F)nc(S(=O)(=O)CCCC(=O)O)n1 | 8.7 | -9.7 | -6.0 | 8.1 | 3.8 | 19.0 | . | . | .
O=C(c1cc(F)c(F)cc1Cl)N1CCN(c2ncccn2)CC1 | 3.9 | 19.3 | -7.6 | -10.5 | 2.0 | 6.3 | . | . | .
Cc1ccc(C)c(CN2C(=O)c3ccccc3S(=O)c3ccc(C(=O)N4CCN(c5ccccn5)CC4)cc32)c1 (stereo not drawn) | 15.9 | i | -36.8 | -17.5 | 99.1* | 51.9 | i | 88.5* | 53.6*
Cc1cc(C)nc(N/N=C/c2ccccc2OCc2ccc(Br)cc2)n1 | 7.8 | -16.4 | -22.8 | -143.7 | -28.8 | 6.6 | . | . | .
Cc1cc(C)cc(NC(=O)c2cccc3c2C(=O)N(C2CCCCC2)C3)c1 | -2.3 | -6.6 | -0.3 | 16.4 | 16.6 | -22.6 | . | . | .
O=C(NC(Cc1c[nH]c2ccccc12)C(=O)Nc1ccc(F)c([N+](=O)[O-])c1)c1cccs1 (stereo not drawn) | 3.3 | i | -44.2 | 0.0 | 96.4* | 39.2 | -265.0 | 86.9* | 24.8
Cc1ccc(C(=O)Nc2sc(C)c(-c3ccccc3)c2C(N)=O)cc1[N+](=O)[O-] | 65.9* | -415.1 | -19.9 | -81.1 | 72.0* | -12.1 | -98.7 | -3.1 | .
COc1ccc(C(=O)CC(=O)C(=O)Nc2ccc(Cl)cc2)cc1 | -10.2 | . | . | -37.8 | . | 6.4 | . | . | .
Cn1c(C(=O)NCc2ccccc2)cc2oc3ccccc3c21 | -29.0 | i | -95.7 | -17.8 | 88.5* | 38.2 | -330.6 | 86.8* | 32.1
O=Cc1cccn1-c1ccc(O)cc1 | 0.9 | 11.5 | 24.8 | -13.8 | 15.0 | -6.8 | . | . | .
COC(=O)c1c(NC(=O)Cn2cnc([N+](=O)[O-])n2)sc2c1CCC(C)C2 (stereo not drawn) | 14.3 | -19.3 | -8.8 | 17.9 | 23.1 | 15.4 | . | . | .
c1ccc2c(c1)CCN(c1nc3cc4c(cc3s1)OCCO4)C2 | 18.5 | -381.7 | -43.9 | 75.1* | 81.0* | . | -358.5 | 77.2* | 93.0*
C=CC[C@H](CC(=O)N(CCO)Cc1ccccc1)C(=O)NCCOC(=O)[C@@H](CC=C)CC(=O)OC(C)(C)C | -10.1 | -0.2 | 0.3 | . | 21.3 | 4.0 | . | . | .
CSc1nnc2c3ccccc3n(CCc3ccccc3)c2n1 | 6.8 | i | -74.9 | 14.2 | 81.6* | 52.6 | i | 90.4* | 42.2*
CC(=O)Nc1cccc(C(=O)/C=C/c2ccc(/C=C/C(=O)c3cccc(NC(C)=O)c3)cc2)c1 | . | -292.6 | 13.1 | -128.9 | 97.6* | 77.1* | -46.0 | 31.0 | .
Cc1csc(SCC(=O)c2cc(C)n(Cc3cccs3)c2C)n1 | 12.9 | -345.8 | -51.4 | 73.0* | 66.1* | -8.2 | -161.2 | 78.6* | 106.7*
CC(NC(=O)Cc1ccccc1)C(=O)O (stereo not drawn) | -11.5 | 4.3 | -12.5 | . | 11.6 | -21.7 | . | . | .
CCn1c2ccccc2c2cc(NC(=O)c3ccc(=O)oc3)ccc21 | 13.6 | 7.8 | -7.3 | -11.9 | 33.7 | 4.1 | . | . | .
CSc1cccc(CNC(=O)C2CCC(=O)N(CCCN3CCCC3=O)C2)c1 (stereo not drawn) | -5.3 | -8.5 | -2.8 | -20.0 | 5.1 | -17.3 | . | . | .
COc1cc2c(cc1NC(=O)c1ccc(C(C)(C)C)cc1)CCCC2 | 8.0 | i | -60.8 | -14.3 | 69.1* | 58.1 | -486.2 | 74.2* | 61.9*
CCOc1cc(/C=C2\CCC/C(=C\c3cc(Cl)c(O)c(OCC)c3)C2=O)cc(Cl)c1O | -8.0 | -377.6 | 21.5 | -328.8 | 100.3* | -8.9 | -159.4 | 93.5* | 20.6
COc1cc(NC(=S)NC(=O)c2ccc(C(C)(C)C)cc2)ccc1NC(=O)c1cccs1 | -4.8 | i | -42.0 | -26.7 | 89.7* | 71.1 | -12.9 | 68.1* | 27.7
COc1cc(N/N=C(\C)c2ccc(N)cc2)nc(-c2ccccc2)n1 | -5.0 | -17.2 | -14.9 | -62.3 | 13.9 | -7.6 | . | . | .
O=C(Nc1ccc2nccnc2c1)c1cnccn1 | -22.1 | -14.9 | -34.1 | -78.7 | -20.0 | 10.7 | . | . | .
SMILES | Gli-Sufu antag | 697 NFkB inh | Jurkat NFkB inh | aSyn UTR inh | Mdm2 MdmX PPI | CSC inhib | 697 NFkB conf | Mdm2 MdmX conf | FLuc counter
COc1ccc(C(C)=O)cc1COc1ccccc1[N+](=O)[O-] | -9.1 | 7.5 | 22.2 | 20.1 | 15.1 | . | . | . | .
CCOC(=O)Cn1c(-c2nonc2NC(=O)c2ccccc2F)nc2ccccc21 | 4.9 | i | -66.0 | 17.8 | 91.0* | 41.3 | i | 93.4* | 34.7
Cn1c(C(=O)NCc2cccs2)cc2oc3ccccc3c21 | 3.2 | i | -60.3 | -261.5 | 77.4* | -11.4 | i | 72.4* | 27.7
O=C(c1cccc(S(=O)(=O)Nc2ccc(F)cc2)c1)N1CCC1 | 3.0 | -9.6 | 3.7 | . | -12.9 | . | . | . | .
Cc1ccc(-c2cc3onc(-c4ccccc4)c3c(=O)n2C)cc1 | -16.9 | -346.4 | -100.3 | . | 72.7* | 20.0 | -385.1 | 74.5* | 103.1*
COc1ccc(NC(=O)COc2coc(CN3c4ccccc4CC3C)cc2=O)cc1 (stereo not drawn) | 3.2 | 18.3 | 19.3 | 6.0 | 3.6 | 18.0 | . | . | .
O=C(Nc1ccnn1C1CCN(C(=O)CCc2ccc(F)cc2)CC1)C1CCOC1 (stereo not drawn) | -2.6 | 3.8 | 3.4 | 3.4 | 5.3 | -1.5 | . | . | .
O=C(Nc1ccc2c(c1)OCO2)c1cnn2cccnc12 | -70.8 | -148.3 | -101.0 | -141.5 | -62.6 | -8.2 | . | . | .
CC1CC(C)CN(c2nc3c(c(=O)n(C)c(=O)n3C)n2C)C1 (stereo not drawn) | 2.6 | -7.4 | 15.7 | 1.7 | -4.2 | . | . | . | .
COc1ccc(C(=O)Nc2nc3c(s2)CCCC3)cc1S(=O)(=O)N1CCCc2ccccc21 | 16.0 | i | -47.7 | 39.5 | 90.7* | . | i | 89.7* | 23.4
